Screening results: PubChem, several laboratories
EBV gp42 block: inhibitors of Epstein-Barr virus glycoprotein 42. Q1HVG2. Fluorescence polarization binding assay, mP read-out. inhibition, % (tested at 21.74 µM). 220,000 compounds, 0.42% hits. AID 1085; in the data active means inhibition above about 50%
Target sequence (Q1HVG2 whole entry, looked up): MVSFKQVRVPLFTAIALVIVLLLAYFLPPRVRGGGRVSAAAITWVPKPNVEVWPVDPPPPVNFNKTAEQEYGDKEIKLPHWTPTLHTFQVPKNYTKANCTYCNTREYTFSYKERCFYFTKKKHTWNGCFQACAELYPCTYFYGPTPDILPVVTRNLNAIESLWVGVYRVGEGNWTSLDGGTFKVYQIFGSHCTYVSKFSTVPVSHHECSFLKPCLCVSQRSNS
MCL1-BIM inh: disrupts human MCL1 binding to BIM-BH3 peptide. Q07820. GST-MCL1 / FITC-Bim-BH3 fluorescence polarization. AID 2057. 320,000 compounds, 0.68% hits. inhibition, % at 10.9 µM;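 active means inhibition above the mean inhibition of all tested compounds plus 3 SD, set per campaign, cut at about 40% in these data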;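 further: higher means more loss of mP so more displacement of Bim peptide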
Target sequence (Q07820 whole entry, looked up): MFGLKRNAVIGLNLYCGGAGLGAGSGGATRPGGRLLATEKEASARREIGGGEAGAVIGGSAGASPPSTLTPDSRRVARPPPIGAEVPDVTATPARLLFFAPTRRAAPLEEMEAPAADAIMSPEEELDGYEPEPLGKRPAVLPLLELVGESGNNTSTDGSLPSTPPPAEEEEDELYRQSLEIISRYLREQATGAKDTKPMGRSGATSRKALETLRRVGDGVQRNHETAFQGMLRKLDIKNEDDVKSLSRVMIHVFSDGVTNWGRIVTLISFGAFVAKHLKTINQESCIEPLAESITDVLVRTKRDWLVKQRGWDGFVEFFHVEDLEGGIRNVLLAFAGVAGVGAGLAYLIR
Bcl-xL primary: blocks human Bcl-xL binding to Bim BH3 peptide | Q07817 | GST-Bcl-xL / FITC-Bim BH3 peptide fluorescence polarization | inhibition, % at 10.9 µM | 320,000 compounds, 0.7% hits;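 active means inhibition above the mean of all tested compounds plus 3 SD, cutoff set per campaign, cut at about 30% in these data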;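 further: inhibitors lower millipolarization by displacing the labeled peptide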
GLD-1 TGE inh: GLD-1-TGE RNA interaction inhibition (C. elegans); Q17339; purified GLD-1 + fluorescein TGE RNA, fluorescence polarization; inhibition, % at 5.96 µM; 320,000 compounds, 0.44% hits;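 active means percent inhibition above a per-plate cutoff, the plate mean of test compounds plus 3 SD, cut at about 30% in these data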
MEX-5 binding: C. elegans MEX-5 TCR-2 RNA binding activity. Q9XUB2. MEX-5/FITC-TCR2 RNA binding, fluorescence polarization; active compounds read low. activity score (negative = inhibition of binding), % at 10 µM. 300,000 compounds, 0.38% hits. AID 1832;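 active means inhibition past about -25% in most replicates, and total fluorescence under double the plate's negative control median, limit read from the data; inconclusive means replicates evenly split on the limit, or fluorescence at least double controls; inactive means too little inhibition in most replicates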
Bcl-xL conf: counter-screen for MCL1 inhibitors: confirmation of human Bcl-xL inhibitors; shares compounds with MCL1-BIM inh; GST-Bcl-xL / FITC-Bim BH3 peptide FP binding; inhibition, % at 10.9 µM; 1,700 compounds, 54% hits; AID 2166;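 active means inhibition above a cutoff equal to the mean inhibition of all tested compounds plus 3 SD, cut at about 30% in these data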
MCL1 inh confirm: confirmation of human MCL1 and BIM-BH3 interaction inhibitors | shares compounds with MCL1-BIM inh | GST-MCL1 / FITC-Bim-BH3 fluorescence polarization | inhibition, % at 10.9 µM | 1,700 compounds, 61% hits | AID 2168;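 active means inhibition above the average of all tested compounds plus 3 SD, cut at about 40% in these data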
Numbers stand for hits; - = inactive; ? = inconclusive; . = not tested or not shown; + = active, no number. Shown are actives, neighbours in structure and some others; about 1.3% of the full set was active somewhere.

SMILES	EBV gp42 block	MCL1-BIM inh	Bcl-xL primary	GLD-1 TGE inh	MEX-5 binding	Bcl-xL conf	MCL1 inh confirm
CN1CCc2nc3sc(C#N)c(N)c3c(-c3cccs3)c2C1	-	-	-	-	-	.	.
COC(=O)C1=C(c2ccc(OC)c(OC)c2)C[C@@H]2CC[C@H]1N2C(=O)NCCCOC(C)C	.	-	-	-	.	.	.
O=[N+]([O-])c1ccc(NCc2ccc(Cl)cc2)c2ccncc12	.	-	-	-	-	.	.
O=[N+]([O-])c1ccc(NCc2ccccc2)c2nonc12	-	175	147	198	-36	167	197
CN(C)C(=O)Oc1ccc2c(c1)O/C(=C\c1cccc(Cl)c1)C2=O	.	-	-	-	-	.	.
CN1CCc2cc3c(c4c2C1Cc1ccccc1-4)OCO3 (centres undefined)	.	+	166	94	?	77	87
Cc1nc2ccccc2c(=O)n1/N=C/c1cc(Br)cc(Br)c1O	.	-	-	-	.	.	.
Cc1ccc2c(c1Cl)NC(C(=O)O)C1CC(Sc3ccccc3[N+](=O)[O-])C(Cl)C21 (centres undefined)	-	59	-	-	-	-	-
COC12CCC3(CC1C(C)(O)C(C)(C)C)[C@H]1Cc4ccc(O)c5c4[C@@]3(CCN1CC1CC1)C2O5 (some centres undefined)	.	.	.	-	.	.	.
CCC(C)c1ccc(N2C(=O)NC(=O)/C(=C/c3cccn3CCOc3ccc(C)cc3)C2=O)cc1 (centres undefined)	-	113	80	-	-	42	53
CCN(CC)c1ccc(N=Cc2c(O)n(-c3ccc(OC)cc3)c(=O)[nH]c2=O)cc1	102	41	-	-	-34	113	-
CCCCn1c(O)c(C(=O)/C=C/c2c[nH]c3ccccc23)c(=O)[nH]c1=O	-	85	-	-	-	-	-
CCCCn1c(O)c(C(CC)=NCCc2ccccc2)c(=O)[nH]c1=O	-	-	-	-	-	.	.
CCN(CC)c1ccc(/C=C2/C(=O)NC(=O)N(CC3CCCO3)C2=O)cc1 (centres undefined)	-	50	52	-	-	-	-
CN1CCc2nc(N)c(C#N)c(-c3ccccc3)c2C1	-	69	61	46	-	-	-
O=C1NC(=O)C(=C/C=C/c2coc3ccc(Br)cc3c2=O)C(=O)N1	-	74	86	-	-	92	111
CN(C)[C@@H]1C(=O)C(C(N)=O)=C(O)[C@@]2(O)C(=O)C3=C(O)c4c(O)cccc4[C@@](C)(O)C3[C@H](O)C12 (some centres undefined)	.	+	153	77	-	37	87
Cc1ccccc1N1C(=O)/C(=C/c2ccco2)C(=O)NC1=S	.	98	97	-	-	97	99
O=C(O)c1cccc2c1NC(c1cccc([N+](=O)[O-])c1)C1CC(Sc3ccccc3[N+](=O)[O-])C(Cl)C21 (centres undefined)	-	.	.	.	-	.	.
CCOC(=O)c1ccccc1C(=O)OCC	.	74	63	43	-	60	72
COc1ccc2c(c1O)C13CCN(C)C(C2)C1CCC(=O)C3 (centres undefined)	.	-	-	-	-	.	.
CN(C)C1C(=O)C(C(N)=O)=C(O)C2(O)C(=O)C3=C(O)c4c(O)cccc4C(C)(O)C3CC12 (centres undefined)	.	62	30	-	?	-	-
COC(=O)C1=C(c2ccc(F)cc2OCc2ccccc2)C[C@@H]2CC[C@H]1N2C(=O)N1CCC(O)CC1	.	-	-	-	.	.	.
CCOc1ccc(N2C(=O)/C(=C/c3ccco3)C(=O)NC2=S)cc1	.	-	-	-	-	.	.
C[n+]1c(-c2ccccc2)c2cc(N)ccc2c2ccc(N)cc21	.	+	155	136	-90	189	+
SMILES	EBV gp42 block	MCL1-BIM inh	Bcl-xL primary	GLD-1 TGE inh	MEX-5 binding	Bcl-xL conf	MCL1 inh confirm
COc1cc(CC2(CCc3ccncc3)C(=O)NC(=O)NC2=O)cc(OC)c1OC	-	-	-	-	-	.	.
Nc1ccc2ccc3cccc[n+]3c2c1	.	+	+	63	?	+	+
C=CCn1c(O)c(C(CC)=Nc2ccc(N(C)C)cc2)c(=O)[nH]c1=O	-	45	-	-	-	-	-
C=CCn1c(O)c(C(CC)=Nc2ccc3c(c2)CCC3)c(=O)[nH]c1=O	-	-	-	-	-	.	.
COc1ccc2c(c1)NP(=S)(Oc1ccccc1)N2 (centres undefined)	-	57	50	-	-47	56	82
CCOP(=O)(Cc1cc(C(C)=O)c(C)o1)OCC	-	-	-	-	-	.	.
COc1ccc2c3c1OC1[C@H](O)CCC4[C@@H](C2)N(C)CC[C@]314 (some centres undefined)	.	.	.	-	.	.	.
N/C(=N\N=C/c1ccc(-c2ccc(O)c(C(=O)O)c2)o1)N[N+](=O)[O-]	-	80	-	-	-29	-	81
O=[N+]([O-])c1ccc(N2CCCCCC2)c2nonc12	.	149	132	138	?	108	113
O=C(c1ccc2c3c(cccc13)CC2)C1CCCN(CC2CC2)C1 (centres undefined)	-	-	-	-	-	.	.
O=c1[nH]c(=S)n(-c2ccc(Br)cc2)c(O)c1C=Nc1ccc(N2CCOCC2)cc1	86	+	170	-	-	+	+
COC(=O)Cn1cc(/C=C2\C(=O)NC(=O)N(c3ccccc3)C2=O)c2ccccc21	.	135	-	-	-43	73	94
Nc1ccccc1Cl	.	-	-	-	.	.	.
C[C@]12CCC3C(CC[C@H]4C[C@@H](O)CC[C@]34C)C1C[C@H](Br)[C@@H]2O (some centres undefined)	.	.	.	-	.	.	.
CCOc1ccccc1CN1C2CCC1CC(c1ccc(C)cc1)C2 (centres undefined)	.	-	-	-	-	.	.
O=[N+]([O-])c1ccc(N2CCCCC2)c2ncccc12	-	-	-	-	-	.	.
N#CC(C#N)=Cc1ccc(-c2ccccc2F)o1	101	100	62	-	.	123	150
CN(C)[C@@H]1C(=O)C(C(N)=O)=C(O)[C@@]2(O)C(=O)C3=C(O)c4c(O)ccc(Cl)c4[C@@](C)(O)C3C[C@@H]12 (some centres undefined)	-	.	.	.	.	.	.
CCCCC(=O)N/N=C/c1c(O)n(-c2cccc3ccccc23)c(=O)[nH]c1=O	-	-	-	-	-	.	.
O=C1NC(=S)NC(=O)C1=Cc1ccc(Br)s1	.	46	-	-	-	-	53
COC(=O)C1=C(c2c(C)noc2C)C[C@@H]2CC[C@H]1N2C(=O)NCCOc1ccc(OC)cc1	.	-	-	-	.	.	.
COC(=O)C1=C(c2ccc(OC(F)(F)F)cc2)C[C@@H]2CC[C@H]1N2C(=O)N1CCCC1	.	-	-	-	.	.	.
